From PubChem BioAssay (NCI)
About 83,000 compounds went through this panel and 20% of them were active in at least one assay; those are over-represented in the sample as a whole.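 Plates (96-well) were seeded with cells, treated with compound at one concentration, and incubated for 48 hours before percent growth was determined.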 Unmarked numbers belong to inactive results. Active and inactive are the calls of the source. Rule for the calls: active = growth percent below 10; inactive = the rest.

Assays:
Assay in all cases: NCI-60 one-dose screen, 48 h (100 = growth as untreated, 0 = no growth, -100 = all killed)
Settings in all cases: 10 µM
[1] = test system: NCI-H23 lung
[2] = test system: NCI-H226 lung
[3] = test system: NCI-H322M lung
[4] = test system: HOP-62 NSCLC
[5] = test system: NCI-H460 lung
[6] = test system: NCI-H522 lung
[7] = test system: A549/ATCC NSCLC
[8] = test system: 786-0 renal
[9] = test system: COLO 205 colon
[10] = test system: DU-145 prostate
[11] = test system: K-562 leukemia
[12] = test system: MALME-3M melanoma
[13] = test system: MDA-MB-231 breast
[14] = test system: RXF 393 renal
[15] = test system: SF-268 CNS
[16] = test system: SF-295 CNS
[17] = test system: SF-539 CNS
[18] = test system: UACC-257 melanoma
[19] = test system: M14 melanoma
[20] = test system: HCT-15 colon

Structure (SMILES)	growth [1]	growth [2]	growth [3]	growth [4]	growth [5]	growth [6]	growth [7]	growth [8]	growth [9]	growth [10]	growth [11]	growth [12]	growth [13]	growth [14]	growth [15]	growth [16]	growth [17]	growth [18]	growth [19]	growth [20]
COc1ccc(S(=O)(=O)Nc2c(/C=C\c3cc(OC)c(OC)c(OC)c3)ccc(OC)c2O)cc1	33.1%	12.9%	40.5%	49.1%	6.2% (active)	-47.6% (active)	15.6%	9.56% (active)	3.21% (active)	-16.7% (active)	12.3%	61.5%	5.46% (active)	33.5%	13.3%	3.31% (active)	-28.9% (active)	32.4%	2.65% (active)	7.33% (active)
CCOC(=O)N1C/C(=C/c2ccc(OC)cc2)C(=O)/C(=C/c2ccc(OC)cc2)C1	46.3%	23.8%	71.1%	29.5%	42%	39%	21.4%	-2.34% (active)	24.5%	17.7%	-2.17% (active)	34.2%	30.6%	-44.4% (active)	38.2%	24.5%	39.4%	42.9%	-40.8% (active)	3.06% (active)
O=C(Nc1cccc(-n2cc(-c3ccncc3)c(-c3ccc(O)c(Cl)c3)n2)c1)c1cccc(C(F)(F)F)c1	41.9%	68%	47%	47.2%	17.2%	28.2%	16.1%	21.4%	98.8%	51.1%	19.3%	24.6%	-58.9% (active)	-12.4% (active)	51.7%	7.62% (active)	27.4%	33.3%	28.4%	23.8%
COc1ccc(OC)c(/C=C/c2nc(SCc3ccccc3)n(-c3ccc(Cl)cc3)n2)c1	54.3%	72.7%	82.9%	79.4%	24.4%	66.6%	46.5%	48.8%	114%	77.7%	18.2%	34.9%	67.1%	82.8%	57.7%	-15.4% (active)	44.2%	74%	14.1%	34%
O=[N+]([O-])c1ccc(N/N=C/c2cccc3ccccc23)nc1	102%	121%	105%	110%	117%	84.8%	92.4%	99.2%	102%	124%	85.4%	168%	101%	112%	121%	126%	102%	102%	104%	91.1%
COc1cc(NC(=O)CCSc2nc3ccc(C)cc3c(=O)n2Cc2ccccc2)cc(OC)c1OC	108%	27.4%	71.9%	9.27% (active)	48.3%	65.2%	42.6%	72.6%	112%	83.6%	78%	33.8%	52.5%	36.4%	40.4%	59.4%	33.5%	57.1%	87.4%	76.5%
CN(C)CCN1C(=O)c2cccc3c(-c4ccc5ncn(C6CCCCC6)c5c4)ccc(c23)C1=O	30.5%	25.1%	25.3%	23.4%	1.4% (active)	4.65% (active)	3.34% (active)	19.1%	8.59% (active)	27%	6.76% (active)	30.8%	33.6%	26.3%	35.8%	23.1%	31.9%	23.1%	30.2%	12.5%
Cc1ccc(C(=O)N2C/C(=C/c3ccccc3)C(=O)/C(=C/c3ccccc3)C2)cc1	78.6%	71.2%	80.5%	76.9%	90%	69%	84%	53.6%	76.7%	58.3%	5.67% (active)	60.3%	53.4%	31.3%	66.4%	56.1%	87.2%	80.1%	18.2%	24.5%
